Common to all, as to format: functional
The test system of assay [1] is Plasmodium falciparum. In words: GSK_TCMDC: Inhibition of Plasmodium falciparum 3D7 in whole red blood cells, using parasite LDH activity as an index of growth. Test compounds present at 2uM.
The test system of assay [2] is Plasmodium falciparum. In words: GSK_TCMDC: Inhibition of Plasmodium falciparum Dd2 in whole red blood cells, using parasite LDH activity as an index of growth. Test compounds present at 2uM.
The test system of another assay is HepG2. The assay is described as follows: GSK_TCMDC: Percent inhibition of human HepG2 cell line. Test compounds present at 10uM.

As a reminder, the Inhibition is the drop in the measured response relative to a control, in per cent.

On to `Cc1ccc(Cn2ncc(N3CCNCC3)c(Cl)c2=O)cc1NC(=O)Nc1ccc(-c2ccccc2)cc1.O=C(O)C(F)(F)F`, for which the figures for the Inhibition in the assay on Plasmodium falciparum [1], in the assay on Plasmodium falciparum [2] and in the assay with HepG2 were 90%, 30% and 56%, respectively.
Take `CC(C)N1CCC(N(Cc2ccc(-c3ccc(C(F)(F)F)cc3)cc2)C(=O)Cn2c(CCc3cccc(F)c3F)cc(=O)c3cn(C)nc32)CC1.O=C(O)C(O)C(O)C(=O)O`: the results for the Inhibition in the assay with Plasmodium falciparum [1], with Plasmodium falciparum [2] and with HepG2 were 89%, 78% and 100%, respectively.
In the case of `CC(C)c1ccc(NC(=O)NC2CCN(CCCCCN(C)C(=O)/C=C/c3ccc(Cl)c(Cl)c3)C2)cc1` (stereo unspecified), the Inhibition came out at 99% in the assay on Plasmodium falciparum [1], 3% in the assay with Plasmodium falciparum [2] and 28% in the assay on HepG2.
For `Cc1ccccc1NC(=O)C1CSCN1C(=O)OCc1ccccc1` (stereo unspecified) the same measures were 91%, 0% and 8%.
As for `COc1cc(Cc2cnc(N)nc2N)cc(OC(C)C)c1OC`, the Inhibition with Plasmodium falciparum [1] is 91%; with Plasmodium falciparum [2] it was 15%; in the assay on HepG2, 10%.
For `CC(C)CCN1CCC(Oc2ccc(NC(=O)c3ccsc3)cc2Cl)CC1.O=C(O)C(F)(F)F` the same measures were 89%, 81% and 19%.
Consider `COc1ccc(-c2cc(Nc3nc(-c4cccc(Cl)c4)nc4ccccc34)ccn2)cc1`, for which the results for the Inhibition in the assay with Plasmodium falciparum [1], in the assay with Plasmodium falciparum [2] and in the assay on HepG2 were 100%, 17% and 3%, respectively.
For the molecule `N#Cc1ccc2[nH]c(-c3ccccc3)nc2c1`, the figures for the Inhibition with Plasmodium falciparum [1], with Plasmodium falciparum [2] and in the assay with HepG2 were 95%, 1% and 7%, respectively.
On to `COc1cc(NC(=O)Nc2ccc([N+](=O)[O-])cc2OC)c(OC)cc1Cl`, for which the Inhibition stood at 87% in the assay on Plasmodium falciparum [1], 6% in the assay with Plasmodium falciparum [2] and 38% in the assay with HepG2.
With `N=C(N)c1ccc(C=Cc2ccc(C(=N)N)cc2O)cc1.O=S(=O)(O)CCO`, the Inhibition in the assay with Plasmodium falciparum [1] amounted to 92%; in the assay on Plasmodium falciparum [2], 80%; with HepG2 it was 10%.
On to `NC(=O)c1cccc(C(=O)Nc2cccc(-c3cccc(-c4nc5ccccc5[nH]4)c3)c2)c1`, for which the Inhibition is reported as 100% in the assay on Plasmodium falciparum [1], 78% in the assay on Plasmodium falciparum [2] and 32% in the assay with HepG2.
As to `Cc1cc(N[C@@H](Cc2ccccc2)C(=O)NCCOc2ccccc2)nc(NCCc2ccc(F)cc2)n1.O=C(O)C(F)(F)F`, the Inhibition is on record as 99% in the assay on Plasmodium falciparum [1], 86% in the assay with Plasmodium falciparum [2] and 5% in the assay with HepG2.
Regarding `Cc1cc(Cl)ccc1OC(C)C(=O)N1CCc2ccccc21` (stereo unspecified), the Inhibition in the assay on Plasmodium falciparum [1] was found to be 94%; in the assay on Plasmodium falciparum [2], 78%; in the assay with HepG2 it was 8%.
For `CC1=C(C(=O)OCCOCc2ccccc2)C(c2ccccc2C(F)(F)F)C(C(=O)OCCOCc2ccccc2)=C(C)N1` the same measures were 89%, 87% and 0%.
For the molecule `CCOC(=O)C1=C(C)NC(Cn2ccnc2)=C(C(=O)OCC)C1c1ccc(C(C)(C)C)cc1.Cl` (stereo unspecified), the Inhibition is on record as 100% in the assay on Plasmodium falciparum [1], 33% in the assay on Plasmodium falciparum [2] and 8% in the assay on HepG2.
On to `COc1ccc(S(=O)(=O)NCCC2CCN(CCCCCNC(=O)C=Cc3ccc(Cl)c(Cl)c3)CC2)cc1`, for which the Inhibition worked out at 87% in the assay with Plasmodium falciparum [1], 0% in the assay with Plasmodium falciparum [2] and 36% with HepG2.
For `Cl.c1ccc2nc(NCCCCCCCCNc3ccc4ccccc4n3)ccc2c1` the same measures were 100%, 37% and 52%.
For `CC(C)C(=O)NC(c1ccc(Cl)cc1)c1ccc2cccnc2c1O` (stereo unspecified), the Inhibition with Plasmodium falciparum [1] was 91%; with Plasmodium falciparum [2], 70%; in the assay with HepG2, 53%.
Regarding `O=c1c(NCCCN(Cc2ccc(F)cc2)c2ccccn2)c(NCc2cccnc2)c1=O`, the Inhibition is recorded as 100% with Plasmodium falciparum [1], 92% with Plasmodium falciparum [2] and 0% with HepG2.
In the case of `CCOC(=O)c1cn(CC)c2cc(OCc3ccccc3)ccc2c1=O`, the figures for the Inhibition in the assay with Plasmodium falciparum [1], in the assay on Plasmodium falciparum [2] and with HepG2 were 97%, 96% and 2%, respectively.
Take `COc1ccc2nccc([C@@H](O)CN3CCC(NC[C@H](Cc4ccccc4)NC(=O)OC(C)(C)C)CC3)c2c1.O=C(O)C(=O)O`: the results for the Inhibition with Plasmodium falciparum [1], in the assay on Plasmodium falciparum [2] and with HepG2 were 98%, 86% and 18%, respectively.
As to `Oc1ccc(Nc2nc(NCc3ccccc3)c3ccccc3n2)cc1`, the Inhibition in the assay with Plasmodium falciparum [1] is listed as 100%; with Plasmodium falciparum [2] it was 100%; in the assay with HepG2, 33%.
On to `O=C(NCCc1ccccc1)N(Cc1ccccc1-c1ccc(CNCCc2ccccc2)cc1)C1CCN(Cc2ccccc2)CC1.O=C(O)C(F)(F)F`, for which the Inhibition in the assay on Plasmodium falciparum [1] turned out to be 97%; in the assay with Plasmodium falciparum [2] it was 91%; in the assay on HepG2 it was 99%.
Regarding `CN(C)CC(=O)N(Cc1ccc(Cl)c(Cl)c1)Cc1csc(-c2ccc(CNCc3ccccc3)cc2)n1.O=C(O)C(F)(F)F`, the Inhibition in the assay with Plasmodium falciparum [1] came out at 96%; with Plasmodium falciparum [2], 32%; in the assay on HepG2, 30%.
On to `N=C(N)Nc1nc(-c2cccc(NC(=O)NCC(c3ccccc3)c3ccccc3)c2)cs1`, for which the Inhibition worked out at 100% in the assay on Plasmodium falciparum [1], 87% in the assay with Plasmodium falciparum [2] and 0% with HepG2.
For the molecule `COc1ccccc1C1CCN(C2CCC(NC(=O)/C=C/c3cc(C(F)(F)F)ccc3F)CC2)CC1` (stereo unspecified), the Inhibition in the assay on Plasmodium falciparum [1] was 97%; with Plasmodium falciparum [2] it was 32%; with HepG2, 39%.
For `CCc1cccc2sc(N3CCN(C(=O)c4ccc([N+](=O)[O-])o4)CC3)nc12` the same measures were 97%, 94% and 2%.
`CS(=O)(=O)c1ccc(-c2cc(C(F)(F)F)nc(N[C@@H]3CCCC[C@H]3OCc3ccccc3)n2)cc1`: the Inhibition was 100% with Plasmodium falciparum [1], 99% in the assay on Plasmodium falciparum [2] and 8% with HepG2.
With `COc1ccc(COc2cc(NCCCN)nc3ccccc23)cc1`, the Inhibition with Plasmodium falciparum [1] is listed as 100%; in the assay on Plasmodium falciparum [2] it was 5%; with HepG2 it was 3%.
`CC(=O)C1=NN(c2ccc(Cl)cc2)C(c2cccs2)N1c1ccccc1` (stereo unspecified): the Inhibition with Plasmodium falciparum [1] was found to be 88%; with Plasmodium falciparum [2], 70%; with HepG2, 0%.
Turning to `CN(C)c1ccc(-c2ccc(C(=O)NC3CCN(Cc4ccc5c(c4)OCCO5)CC3)s2)cc1.O=C(O)C(F)(F)F`, the Inhibition in the assay with Plasmodium falciparum [1] is listed as 100%; in the assay with Plasmodium falciparum [2] it was 73%; in the assay on HepG2, 36%.
As for `CC(C)c1ccc(-c2noc(SCC(=O)N3CCCCC3C)n2)cc1` (stereo unspecified), the Inhibition was determined as 92% in the assay with Plasmodium falciparum [1], 92% with Plasmodium falciparum [2] and 21% in the assay on HepG2.

The record behind these values is ChEMBL document CHEMBL1157539, “Thousands of chemical starting points for antimalarial lead identification” (Nature, 2010).
